MPTP inh: permeability transition pore inhibition; AID 602449; 1.4% of 360,000 active; isolated mouse mitochondria, Ca2+ swelling absorbance, 30 min; inhibition, % at 10 µM;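 active means inhibition of 50% or more, scaled per plate between neutral and stimulator controls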;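 further: 0% = DMSO wells given calcium and 100% = 1 mM EGTA wells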
Beta apoptosis: blocks beta cell apoptosis | INS-1E cytokine-induced death, ATP luminescence, 48 h; percent of positive-control rescue, neutral wells zero | protection from apoptosis, % (no concentration beside the values) | 0.8% of 300,000 active;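 active means Every replicate reaches about 75%, or at least half do and their mean reaches it too, limit read from the data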;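 further: 0% = cytokine-treated negative control wells and 100% = positive control rescue; higher means more ATP so stronger rescue from cytokine killing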
Mdm2 MdmX PPI: inhibitors of human Mdm2/MdmX interaction; O15151+Q00987; SaOS-2 split-luciferase Mdm2/MdmX complementation, luminescence; inhibition, % at 8 µM; 3% of 330,000 active;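 active means inhibition of at least 50% at 8 µM in the primary screen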
CSC inhib: blocks cancer stem cells | cancer stem cell-like cells viability, luminescence | inhibition, % at 7.5 µM | 1.1% of 300,000 active; in the data active means inhibition above about 75%; tested in HMLE shEcad cells
GRIN3A LBD mod: NR3A (human) ligand-binding domain modulation; NR3A LBD differential scanning fluorimetry, Tm shift; 0% = protein alone, 100% = glycine-bound protein; Tm shift relative to glycine control, % at 25 µM; 2.5% of 340,000 active;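 active means melting temperature shift of at least 10% of the positive control shift, at one fixed dose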
SKKanGAS inh: inhibitors of SKKanGAS S. pyogenes growth in kanamycin (SK-promoter or general growth effect); BacTiter-Glo, 6 h; inhibition, % at 7.5 µM; 1.3% of 300,000 active; AID 1662;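 active means mean replicate score, as percent of positive control median, at least 50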;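 further: strain carries kanamycin resistance gene driven by streptokinase promoter and grows in 40 µg/ml kanamycin; loss of luminescence reflects streptokinase promoter inhibition or plain growth inhibition; 0% = median of DMSO wells and 100% = positive control at its reference dose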
Active calls of the source: *; ? = inconclusive; · = no result given. Compounds with a hit are over-represented: about 6.9% of the library has one in this group of screens.

SMILES | MPTP inh | Beta apoptosis | Mdm2 MdmX PPI | CSC inhib | GRIN3A LBD mod | SKKanGAS inh
O=c1c(Cl)c2oc3ccccc3nc-2c2ccccc12 | 1 | 86* | 12 | 6 | 9 | ?
O=C(CSc1nnc(CNC(=O)c2ccc(F)cc2)o1)NCc1ccc(F)cc1 | 0 | 0 | -13 | 6 | -4 | -2
O=[N+]([O-])c1ccccc1S(=O)(=O)Nc1ccc(-c2ccc3nncn3n2)cc1 | -2 | -6 | -4 | 12 | 2 | 22
CCCN1C(=O)/C(=C/c2nc3ccccc3c(=O)[nH]2)c2ccccc21 | -1 | 3 | 19 | 7 | 25* | -7
CN(/N=C/c1ccc(Cl)cc1)c1ncc(Cl)cc1C(F)(F)F | 3 | 6 | -22 | 51 | -2 | 73*
CCOc1ccc(OCC)c(NC(=O)CN2CCN(c3cccc(C)c3C)CC2)c1 | 7 | 1 | 14 | 4 | 11* | ·
COc1cccc(CC(=O)Nc2cccc3ccccc23)c1 | -1 | 3 | 14 | -1 | 1 | 1
CCOc1ccc(NC(=O)C(C)Oc2ccccc2C(=O)Nc2ccc(C)c(Cl)c2)cc1 (stereo not drawn) | 39 | 3 | 39 | 56 | 26* | 27
Clc1ccc(-c2cc(-c3nnc4n3CCCCC4)c3ccccc3n2)cc1 | 0 | 100* | 1 | 12 | -3 | 1
NC(=O)c1ccsc1NC(=O)COC(=O)Cc1ccccc1Cl | 1 | 2 | 33 | -18 | -5 | ·
Cc1cc(=O)oc2cc(OCc3ccc(S(=O)(=O)N4CCOCC4)cc3)ccc12 | 0 | -14 | 0 | 5 | 18* | 7
CCOc1cccc(-c2c(C(=O)N/N=C/c3ccc(Br)cc3)nnn2-c2nonc2N)c1 | -2 | · | 27 | -3 | 17* | 15
COC(=O)[C@]12CCCCC=C1N(Cc1ccc(Cl)cc1Cl)C(=O)[C@H](CC(=O)NCc1cccs1)C2 | 1 | · | · | · | · | ·
Clc1ccc(-c2csc(N3CCCCCC3)n2)cc1 | 1 | 8 | -7 | 14 | -3 | 54*
O=C(CSc1ccc(Cl)cc1)OCc1nnc(-c2ccccc2)o1 | 1 | -6 | 16 | -14 | 19* | -1
Cc1ccc(S(=O)(=O)N2CCN(Cc3cc(=O)n4ccccc4n3)CC2)c(C)c1 | 0 | 0 | -12 | 6 | 0 | ·
COC(=O)c1ccc(CNC(=O)c2ccc(OC)c(S(=O)(=O)NC3CCCC3)c2)cc1 | 0 | -2 | -2 | · | -2 | ·
Cc1ccc(S(=O)(=O)N2CCCC2CNC(=O)C(=O)Nc2ccc(F)cc2F)cc1 (stereo not drawn) | 0 | 0 | 1 | · | 1 | -4
CCOc1ccc2nc(SCC(=O)c3ccc(C)s3)sc2c1 | 1 | · | 0 | -14 | -7 | -2
O=C(Nc1nc2c(s1)CCCC2)c1ccc(Br)o1 | 1 | 3 | -156 | -16 | 11* | -2
Cc1cc(C)c(NC(=O)CSc2nc3ccc(NC(=O)CSc4nnnn4Cc4ccccc4)cc3s2)c(C)c1 | 3 | 2 | 36 | -2 | 0 | 10
Cc1ccc2oc(=O)c3cc(C(=O)NCCCN4CCN(C)CC4)sc3c2c1 | 8 | 6 | 30 | 10 | 0 | 1
FC(F)(F)Oc1ccc(Nc2nc(N3CCOCC3)nc(N3CCOCC3)n2)cc1 | 0 | -1 | 26 | -8 | -1 | 13
CC(C)=CCc1c(O)cc2c(=O)c3ccc(O)cc3oc2c1O | 3 | -2 | -57 | 83* | 25* | 16
OC(COc1cccc2ccccc12)CN1CCN(c2ccc(Cl)cc2)CC1 (stereo not drawn) | 4 | -2 | 24 | 77* | 7 | 57*
CC(C)(C)c1ccc(NC(=O)N2CCCN(c3c(Cl)cncc3Cl)CC2)cc1 | 0 | 3 | 37 | 77* | -7 | 16
Cc1ccc2oc(-c3cccc(NC(=O)/C=C/c4cccc([N+](=O)[O-])c4)c3C)nc2c1 | 10 | 5 | -18 | · | 17* | 16
O=c1c2ccccc2oc2cc(OCc3ccc(F)cc3)cc(O)c12 | 2 | -1 | 14 | 11 | -2 | 4
COc1ccc(C2(C)NC(=O)N(CC(=O)NC3CCCC3)C2=O)cc1OC (stereo not drawn) | 0 | -1 | -31 | -3 | 0 | ·
O=S(=O)(Nc1cccc(-c2ccc3nncn3n2)c1)c1cccc(F)c1 | 0 | 2 | 9 | -4 | 0 | 13
